Results taken from PubChem BioAssay (NCATS).
Inconclusive results are not listed. Values without a mark were called inactive. Activity calls are given as the source filed them. Calls come from the whole dose curve; as a rule, active = well fitted curve in the direction sought with a large enough effect; inconclusive = small, poorly fitted or top-dose-only effect, or another doubt; inactive = no such curve, though single readings can be large; an effect the other way counts as inactive or inconclusive.

Test: qHTS of pediatric cancer cell lines to identify multiple opportunities for drug repurposing: Confirmatory screen for OHS-50 cells (AID 1347128);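 note: compound exposure lasted 48 h at 37 degrees C; nearly all actives have a fitted effect of over 55% in size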; for activity change, negative = cytotoxic: % is set by controls: 0 for no effect and ±100 for the full control effect
Settings: OHS-50 osteosarcoma cells viability; series mostly up to 45.9 µM; activity change, negative = cytotoxic: at the top concentration
Procedure, shortened: (§1)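 Cells (500-1,000/well) in growth media were settled 5 h at 37 degrees C, then given compounds for 48 h. Viability was read as CellTiter-Glo luminescence. Primary runs used MIPE at 11 points (0.78 nM-46 µM) and NPC at 8 points (0.59 nM-46 µM); follow-ups used 11 points.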
Potency is the fitted concentration of half-maximal effect.

Structure (SMILES) | Potency | activity change, negative = cytotoxic
COc1cccc2c1C(=O)c1c(O)c3c(c(O)c1C2=O)C[C@@](O)(C(C)=O)C[C@H]3O[C@H]1C[C@H](N)[C@H](O)[C@H](C)O1 | 2080 nM (active) | 
Oc1ccc(-c2ccc(-c3cc(Nc4cccc(CNC5CC5)c4)n[nH]3)cc2)c(O)c1 | 1470 nM (active) | 
CC[C@@]1([C@@H]2O[C@@H]([C@H]3O[C@@](O)(CO)[C@H](C)C[C@H]3C)C[C@H]2C)CC[C@H]([C@]2(C)CC[C@]3(C[C@H](O)[C@@H](C)[C@@H]([C@@H](C)[C@@H](OC)[C@H](C)C(=O)O)O3)O2)O1 | 456 nM (active) | 
C=C1C(=CC=C2CCC[C@]3(C)[C@@H]([C@H](C)CCCC(C)(C)O)CC[C@@H]23)C[C@@H](O)C[C@@H]1O |  | -21.3%
CN[C@H]1[C@@H](O)[C@@H]2O[C@@H]3O[C@H](C)CC(=O)[C@]3(O)O[C@@H]2[C@@H](NC)[C@H]1O |  | 4.47%
O=S(=O)(O)CCSSCCS(=O)(=O)O |  | 2.2%
C=CC(=O)Nc1ccc2ncnc(Nc3ccc(OCc4cccc(F)c4)c(Cl)c3)c2c1 | 6570 nM (active) | 
CCc1cc(C(C)=NOCc2ccc(C3CCCCC3)c(C(F)(F)F)c2)ccc1CN1CC(C(=O)O)C1 | 23300 nM (active) | 
COc1ccc(C(C)=O)c(O)c1 |  | -15.2%
C[C@@]12C(=O)OC(=O)[C@@]1(C)C1CCC2O1 | 4650 nM (active) | 
CC(C)C[C@H](NC(=O)[C@@H](NC(=O)c1cccc(-c2ccccc2)n1)[C@@H](C)O)B(O)O | 131 nM (active) | 
CCCCC(=O)O[C@]1(C(=O)CO)[C@@H](C)C[C@H]2[C@@H]3CCC4=CC(=O)C=C[C@]4(C)[C@@]3(F)[C@@H](O)C[C@@]21C |  | -0.957%
CCC(C=C[C@@H]1OC(=O)C=C[C@H]1C)=C[C@H](C)CC=CC(C)=C[C@@H](C)C(=O)[C@@H](C)[C@H](O)[C@@H](C)CC(C)=CC(=O)O | 16.1 nM (active) | 

Test: qHTS of pediatric cancer cell lines to identify multiple opportunities for drug repurposing: Confirmatory screen for SK-N-SH cells (AID 1347129);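 note: cells exposed to compound for 48 h before viability read; nearly all actives have a fitted effect of over 60% in size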;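 for activity change, negative = cytotoxic: plate controls were DMSO for no effect and bortezomib control for full effect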
Settings: SK-N-SH neuroblastoma cell viability; series mostly up to 46.1 µM; activity change, negative = cytotoxic: at the top concentration
Procedure, shortened: as §1

Structure (SMILES) | Potency | activity change, negative = cytotoxic
COc1cccc2c1C(=O)c1c(O)c3c(c(O)c1C2=O)C[C@@](O)(C(C)=O)C[C@H]3O[C@H]1C[C@H](N)[C@H](O)[C@H](C)O1 | 662 nM (active) | 
Oc1ccc(-c2ccc(-c3cc(Nc4cccc(CNC5CC5)c4)n[nH]3)cc2)c(O)c1 |  | -1.73%
CC(=O)NCC(=O)N1[C@H]2CC[C@H]1c1cc(Nc3ncc(C(F)(F)F)c(NC4CCC4)n3)ccc12 | 2090 nM (active) | 
CN[C@H]1[C@@H](O)[C@@H]2O[C@@H]3O[C@H](C)CC(=O)[C@]3(O)O[C@@H]2[C@@H](NC)[C@H]1O |  | -5.23%
O=C1NC(=O)C(=Cc2ccc3nccc(-c4ccncc4)c3c2)S1 | 4180 nM (active) | 
O=S(=O)(O)CCSSCCS(=O)(=O)O |  | 10.2%
C=CC(=O)Nc1ccc2ncnc(Nc3ccc(OCc4cccc(F)c4)c(Cl)c3)c2c1 | 16600 nM (active) | 
COc1ccc(Nc2cc(-c3cnc(N)nc3)nc(N3CCOCC3)n2)cn1 | 5900 nM (active) | 
CCN(CC)CCNC(=O)c1c(C)[nH]c(C=C2C(=O)Nc3ccc(F)cc32)c1C | 9590 nM (active) | 
CN(C)c1ccc(C(=O)NCCCCCCC(=O)NO)cc1 | 2350 nM (active) | 
CC(C)C[C@H](NC(=O)CNC(=O)c1cc(Cl)ccc1Cl)B1OC(=O)CC(CC(=O)O)(C(=O)O)O1 (stereo not given in full) |  | -2.2%
Cc1[nH]c(C=C2C(=O)Nc3ccccc32)c(C)c1CCC(=O)O |  | 11.8%
